Reference: PubChem BioAssay (NCI)
This is part of a sample that, as a whole, favours compounds with a hit. Of some 83,000 tested, about 20% had one in any assay.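 Each cell line was grown in a 96-well plate and treated with one concentration of compound for 48 hours. Values below 10 were considered active.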 Values without a mark were called inactive. Activity calls are given as the source filed them.

tested on: HL-60(TB) leukemia; assay: NCI-60 one-dose screen, 48 h (100 = growth as untreated, 0 = no growth, -100 = all killed); conditions: 10 µM unless noted

Row | SMILES | growth
1 | CCN1C(=S)N(CC)C2C1NC(=S)N2/N=C/C=C/c1ccccc1OC (stereo unspecified) | -46.4% (active)
2 | NC(=O)OCCn1cc(-c2nc(-c3c[nH]c4ncccc34)cs2)c2ccccc21 | 6.14% (active)
3 | CCCCCC(=O)OCc1ccccc1 | 89.4%
4 | O=C1c2ccccc2C(=O)c2sc(Nc3cccc(Cl)c3)nc21 | -18.7% (active)
5 | O=C(NCCN1CCOCC1)OCc1nc2nc(Cl)nc(N3CCOCC3)c2[nH]1 | -54% (active)
6 | O=C(Nc1ccccc1)Nc1ncnc2c1ncn2-c1ccc(Cl)cc1 | 95.3%
7 | Brc1ccccc1Nc1ccc2nnc(-c3ccncc3)n2n1 | 96.4%
8 | Cc1nc2ccccc2c(C(=O)O)c1O | 186%
9 | NS(=O)(=O)c1cccc(NC(=O)C(=O)C2C(=O)Nc3ccccc32)c1 (stereo unspecified) | 159%
10 | COc1cc(C2=NOC(c3cc(OC)c(OC)c(OC)c3)C2)ccc1OCCCCOc1cc2c(cc1OC)C(=O)N1CCC[C@H]1C=N2 (stereo partly specified) | -22.7% (active)
11 | BrC(Br)(Br)c1cnc2ccccc2n1 | -38.1% (active)
12 | CCOC(=O)N1C/C(=C/c2ccc(Cl)cc2)C(=O)/C(=C/c2ccc(Cl)cc2)C1 | 61.5%
13 | Nc1c(Cl)cc(N=Nc2ccccc2)cc1Cl | 97.4%
14 | COc1cc(-c2c(C#N)c(N)n3c(nc4ccccc43)c2C#N)cc(Br)c1OC | 62.9%
15 | O=C1Nc2ccccc2SC1C1SC(=S)N(Cc2ccccc2)C1=O (stereo unspecified) | 0.669% (active)
16 | c1ccc(Nc2cc(-c3cccnc3)[nH]n2)cc1 | 89.3%
